Sampled rows, rich in hits. Any-hit rate of the full collection: about 0.62%.
S-ASM inh: human S-ASM enzyme inhibition | P17405 | placental ASM, HMU-PC fluorogenic substrate, 60 min | Potency, µM (series often up to 57.5 µM), for inactives: at the highest dose activity change, negative = inhibition, hits mostly inhibitors | hit rate 0.006% among 340,000; active = well fitted inhibition curve with a large enough effect; inconclusive = small, poorly fitted or top-dose-only effect; inactive = no such curve, though single readings can be large or run the other way
Target sequence (P17405 47-631 limits assumed): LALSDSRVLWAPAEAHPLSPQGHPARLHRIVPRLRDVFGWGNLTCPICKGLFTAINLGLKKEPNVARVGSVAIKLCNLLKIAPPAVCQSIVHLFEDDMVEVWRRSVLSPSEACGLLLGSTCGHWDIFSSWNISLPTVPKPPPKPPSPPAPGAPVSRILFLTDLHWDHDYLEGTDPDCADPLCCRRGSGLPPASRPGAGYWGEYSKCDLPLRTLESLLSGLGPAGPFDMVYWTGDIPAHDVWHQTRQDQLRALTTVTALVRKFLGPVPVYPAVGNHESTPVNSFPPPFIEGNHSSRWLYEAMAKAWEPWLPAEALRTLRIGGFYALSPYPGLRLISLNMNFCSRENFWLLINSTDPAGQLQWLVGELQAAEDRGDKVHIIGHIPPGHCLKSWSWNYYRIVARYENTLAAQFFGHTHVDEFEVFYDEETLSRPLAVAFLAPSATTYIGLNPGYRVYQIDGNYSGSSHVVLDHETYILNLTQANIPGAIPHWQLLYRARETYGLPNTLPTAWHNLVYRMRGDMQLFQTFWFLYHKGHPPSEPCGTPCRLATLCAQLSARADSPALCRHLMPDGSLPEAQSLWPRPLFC
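qHTS format. ASM enzyme prepared from human placenta hydrolyses the fluorogenic substrate HMU-PC0 (9 uM final) over 60 min at 37 °C after a 10 min compound preincubation.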
BCR signal inh: inhibitors of chronic active B-cell receptor signaling | ABC-DLBCL IkBa-CBG/CBR reporter, luminescence ratio, 4 h | Potency, µM (highest dose often 46.1 µM), for inactives: top-dose activity change, negative = inhibition, hits mostly inhibitors | hit rate 0.05% among 340,000 | AID 493014; active = well fitted inhibition curve with a large enough effect in the signal ratio, with a control signal flat, not every such curve was filed as active; inconclusive = small, poorly fitted or top-dose-only effect, or effect the other way, or a change in a side signal; the % refers to the signal ratio;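 also: plate controls were basal doxycycline-induced cells for no effect and cells given 10 µM MG132 for full effect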
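Cell line TMD8 (human ABC DLBCL), stably expressing tet-inducible CBG68-IkBa fusion and CBR; IMDM/0.5% FBS; cpd up to 46 uM; dox induction, 4 h, 37C/5% CO2; dual luminescence; green/red ratio; MG132 control.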
gsp antagonist: gsp mutant antagonism; gsp-mutant cells, cAMP HTRF, 30 min; Potency, µM (titrated, usually from 76.9 µM), for inactives: top-dose activity change, negative = inhibition, most hits filed as inhibitors; hit rate 0.4% among 340,000; AID 624288; calls by dose curve; cell line not stated here;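 also: intracellular cAMP measured with PDE inhibitor Ro 20-1724 present during compound exposure; % is scaled to controls: 0 for no effect and ±100 for the full control effect; nearly all actives have a fitted effect of over 65% in size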
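G418-selected cells were plated in DMEM/10% FBS for 16-24 h at 37C, then treated with compounds plus the PDE inhibitor […] (300 uM solution added) for 30 min at 37C. Intracellular cAMP was measured by HTRF after 30 min lysis at room temperature.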
MBNL1 CUG block: MBNL1-poly(CUG) RNA binding inhibition | hit rate 0.036% among 280,000 | TR-FRET MBNL1-His/biotin-(CUG)12 binding, 665/545 ratio | Q9NR56 | Potency, µM (series often up to 57.5 µM), for inactives: at the top dose activity change, negative = inhibition, most hits filed as inhibitors; active = well fitted inhibition curve with a large enough effect in the signal ratio, with a control signal flat, not every such curve was filed as active; inconclusive = small, poorly fitted or top-dose-only effect, or effect the other way, or a change in a side signal; inactive = no such curve, though single readings can be large or run the other way; the % refers to the signal ratio; also: % is scaled to controls: 0 for no effect and ±100 for the full control effect
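TR-FRET between His-tagged MBNL1 and biotin-(CUG)12 RNA, detected with Tb anti-His antibody (0.055 ng/ul) and streptavidin-XL665 (5 nM), 60 min at room temperature. Compounds titrated 92 nM to 58 uM; 665/545 nm ratio normalized to buffer and complex controls.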
gsp agonist: agonists of gsp mutant (McCune-Albright syndrome); gsp mutant cells, cAMP HTRF, 30 min; Potency, µM (highest dose often 76.9 µM), for the others: at the top dose activation (cAMP increase), actives largely listed as activators; hit rate 0.13% among 340,000; active = well fitted activation curve with a large enough effect; inconclusive = small, poorly fitted or top-dose-only effect, or another doubt; inactive = no such curve, though single readings can be large or run the other way; cell line not stated here;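 also: phosphodiesterase inhibitor Ro 20-1724 added with compounds to block cAMP breakdown; nearly all actives have a fitted effect of over 60% in size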
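Cells stably selected in G418 were plated at 2000/well, grown 16-24 hr, then given compounds in DMSO with the PDE inhibitor […] (300 uM solution added) for 30 min at 37C; cAMP was read by HTRF.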
Numbers without * were called inactive; [ ] = another dose, or the depositor's remark. Potency is read from the fitted curve at half-maximal effect.

For Cc1ccc(C(=O)NC(=S)Nc2ccc(-c3cc4ccccc4oc3=O)cc2)c(C)c1 the results were S-ASM inh 23.8%, BCR signal inh inconclusive, gsp antagonist 7.4%, MBNL1 CUG block 10.6% and gsp agonist 20µM*.
`O=C1/C(=C/c2ccccn2)SC(=S)N1c1ccc(O)cc1` gave S-ASM inh -2.4%, BCR signal inh inconclusive, gsp antagonist -7.6%, MBNL1 CUG block inconclusive and gsp agonist -41.7%.
`CC(C)=CCc1c(O)cc2oc3c(CC=C(C)C)c(O)c(O)c(CC=C(C)C)c3c(=O)c2c1O` gave S-ASM inh -9.9%, BCR signal inh -10.2%, gsp antagonist 31.6µM*, MBNL1 CUG block -10.7% and gsp agonist inconclusive.
CC1(C(=O)OCC(=O)Nc2nc(-c3ccc(F)c(F)c3)cs2)CC1(Cl)Cl (stereo not given) was read as S-ASM inh -4.9%, BCR signal inh inconclusive, gsp antagonist 50.1µM*, MBNL1 CUG block 1.2% and gsp agonist -31.3%.
COc1ccc(CCNC(=O)Cn2c(=O)n(-c3ccc(F)cc3F)c(=O)c3sccc32)cc1OC was read as S-ASM inh 1.2%, BCR signal inh -0.3%, gsp antagonist -28.2%, MBNL1 CUG block -3.5% and gsp agonist -17.4%[15.4 µM].
`O=C1Nc2ccccc2C12OCC(COc1ccc(Cl)cc1)O2` (stereo not given) gave S-ASM inh -8.7%, BCR signal inh inconclusive, gsp antagonist -24.6%, MBNL1 CUG block 1.9% and gsp agonist 8.3%.
For O=C1COc2ccc(C(=O)COC(=O)c3ccccn3)cc2N1 the results were S-ASM inh 0.5%, BCR signal inh -0.9%, gsp antagonist 8.0% and gsp agonist -6.1%[15.4 µM].
CN(C)S(=O)(=O)c1ccc2nc(NC(=O)c3cccnc3)sc2c1 was read as S-ASM inh 19.7%, gsp antagonist -7.8%, MBNL1 CUG block 20.6% and gsp agonist 43.7%.
Screening CC1(C)OC(=O)NC1c1ccccc1 (stereo not given) returned gsp agonist -24.3%.
CCCCN1C(=O)c2ccc(C(=O)Nc3ccc(C)c(S(=O)(=O)N(C)C)c3)cc2C1=O was read as S-ASM inh inconclusive, BCR signal inh 8.4%, gsp antagonist 28.2µM*, MBNL1 CUG block inconclusive and gsp agonist -11.1%.
For N#Cc1csc(CCNC(=O)c2ccccc2)n1 the results were gsp agonist -9.4%.
`COCCCNC(=O)c1cc(-c2cccnc2)nc2ccc(S(=O)(=O)N3CCC(C)CC3)cc12` gave BCR signal inh 16.4%.
Screening Cn1c(=O)c([N+](=O)[O-])c(NCCc2ccccc2)c2ccccc21 returned S-ASM inh -10.1%, BCR signal inh inconclusive, gsp antagonist -16.0%, MBNL1 CUG block 17.1% and gsp agonist -14.4%[15.4 µM].
Screening COc1ccc(CN2C(=O)c3cccnc3C2=O)cc1S(=O)(=O)NCc1ccccc1 returned S-ASM inh 3.3%, BCR signal inh -0.3%, gsp antagonist 13.7%, MBNL1 CUG block inconclusive and gsp agonist inconclusive.
CC(C)OCCCn1c(SCC(=O)Nc2ccccc2C(F)(F)F)nc2nccnc2c1=O was read as S-ASM inh -1.1%, BCR signal inh -0.8%, gsp antagonist 10.7%, MBNL1 CUG block 18.4% and gsp agonist 39.8µM*.
Cc1cc(C)cc(C(=O)NC(=S)Nc2ccc(-c3cc4ccccc4oc3=O)cc2)c1 was read as S-ASM inh 23.6%, BCR signal inh -19.4%, gsp antagonist 3.6%, MBNL1 CUG block -17.2% and gsp agonist 3.9%.
COc1cccc2cc(C(=O)C3=C(O)C(=O)N(c4cc(C)on4)C3c3cccs3)oc12 (stereo not given) was read as S-ASM inh 0.5%, BCR signal inh 10.7%, gsp antagonist -11.7%, MBNL1 CUG block 64.4% and gsp agonist 7.94µM*.
